This note sets out measurements from PubChem BioAssay (NCATS).

Each structure is given as a SMILES string. Values without a mark were called inactive. Records with an inconclusive call do not appear. Calls of active or inactive are those of the source. Calls follow the shape of the dose curve; as a rule, active = well fitted curve in the direction sought with a large enough effect; inconclusive = small, poorly fitted or top-dose-only effect, or another doubt; inactive = no such curve, though single readings can be large; an effect the other way counts as inactive or inconclusive.

Assay [1] in a line: Viability counterscreen for antagonist of constitutive androstane receptor (CAR) against the NCATS DSHEA and TCM libraries (AID 1794837).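 Also: compound exposure lasted 24 h before viability reading; 0% is about no effect.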 The procedure, abridged: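 Cells: HepG2 line carrying CYP2B6 reporter and hCAR, seeded and attached 5 h. Then pin-transferred test substances plus agonist CITCO at 48 uM final; 24 h incubation; fluorogenic viability reagent, 1 h.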
The nature of assay [2]: Viability counterscreen for agonist of constitutive androstane receptor (CAR) against the NCATS DSHEA and TCM libraries (AID 1794838).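 Also: HepG2 cells with CYP2B6 reporter and hCAR plus 0.75 µM PK11195 antagonist; 0% is about no effect.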 In outline:
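Cell health was measured as CellTiter-Fluor signal in HepG2-CYP2B6-hCAR cells treated for 24 h with substances alongside the hCAR antagonist PK11195 (0.75 uM final).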

Assay [3] is described as follows: HepG2 viability counterscreen (readout 2: ATP content) against the NCATS DSHEA and TCM libraries (AID 1794840). Also: 0% is about no effect. The procedure, abridged: (§1)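 Same wells read twice: first fluorescence from cleaved GF-AFC substrate (25 uM final, 30 min, 37C) for live-cell protease, then CellTiter-Glo luminescence after 30 min at room temperature for ATP. HepG2 cells were exposed ~24 h to substances.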

Assay [4] in a line: HepG2 viability counterscreen (readout 1: protease activity) against the NCATS DSHEA and TCM libraries (AID 1794841).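 Also: cells exposed to compounds for about 24 h before the protease read; 0% is about no effect.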 The procedure, abridged: as §1
The target in assay [5] is Cytochrome P450 3A4 (Homo sapiens) (UniProt P08684). Description: qHTS for inhibitors of CYP3A4 against the NCATS DSHEA and TCM libraries (AID 1919971). Also: potency is read from the fitted curve at half-maximal effect.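 As to activity change, negative = inhibition: % is scaled to controls: 0 for no effect and ±100 for the full control effect; inhibition lowers luminescence from luciferin made by CYP3A4.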 In outline: (§2)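 Read-out is luminescence after P450-Glo detection (30 min, RT). Before that: 15 min compound–enzyme preincubation, then 30-45 min reaction with 1x NADPH regeneration solution, substrate concentration isoform-specific.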
Cytochrome P450 3A4 (Homo sapiens), sequence (P08684 whole entry, looked up, canonical isoform): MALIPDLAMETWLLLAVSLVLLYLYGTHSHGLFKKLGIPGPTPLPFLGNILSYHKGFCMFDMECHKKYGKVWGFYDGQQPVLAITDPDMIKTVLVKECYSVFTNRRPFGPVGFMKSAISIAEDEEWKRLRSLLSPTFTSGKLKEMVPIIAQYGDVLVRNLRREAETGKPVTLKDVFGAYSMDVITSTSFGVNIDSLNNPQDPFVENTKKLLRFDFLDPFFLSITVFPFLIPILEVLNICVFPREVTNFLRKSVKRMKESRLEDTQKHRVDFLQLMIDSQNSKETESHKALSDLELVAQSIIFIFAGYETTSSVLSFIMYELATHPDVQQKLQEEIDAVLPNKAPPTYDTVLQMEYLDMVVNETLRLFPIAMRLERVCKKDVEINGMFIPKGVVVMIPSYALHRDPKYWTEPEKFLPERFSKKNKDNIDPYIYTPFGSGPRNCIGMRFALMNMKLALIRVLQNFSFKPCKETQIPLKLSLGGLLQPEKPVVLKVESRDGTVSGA

Assay [6] concerns the target Cytochrome P450 2D6 (Homo sapiens) (UniProt P10635). The experiment in a line: qHTS for inhibitors of CYP2D6 against the NCATS DSHEA and TCM libraries (AID 1919972). Also: potency is read from the fitted curve at half-maximal effect. As to activity change, negative = inhibition: % is scaled to controls: 0 for no effect and ±100 for the full control effect. The procedure, abridged: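 Luminescent P450-Glo read-out of CYP2D6 turnover of a luciferin substrate after NADPH-driven reaction of 30-45 min at room temperature. Compounds were first preincubated 15 min with enzyme at titrated concentrations; quinidine was the intraplate control.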

In assay [7] the target is Cytochrome P450 2C9 (Homo sapiens) (UniProt P11712). Description: qHTS for inhibitors of CYP2C9 against the NCATS DSHEA and TCM libraries (AID 1919973). Also: potency is read from the fitted curve at half-maximal effect.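 As to activity change, negative = inhibition: luminogenic pro-luciferin CYP2C9 substrate turned into luciferin with NADPH regeneration; series mostly up to about 34 µM; % is scaled to controls: 0 for no effect and ±100 for the full control effect.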 The procedure, abridged:
as §2

Assay [8] addresses Cytochrome P450 2C19 (Homo sapiens) (UniProt P33261). The experiment in a line: qHTS for inhibitors of CYP2C19 against the NCATS DSHEA and TCM libraries (AID 1919974).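 Also: luminescence from luciferin released by CYP2C19 oxidation of a pro-luciferin substrate.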 Also: potency is read from the fitted curve at half-maximal effect. As to activity change, negative = inhibition: % is scaled to controls: 0 for no effect and ±100 for the full control effect. The procedure, abridged: as §2
Assay [9] in a line: KB-3-1 P-gp reporter qHTS against the NCATS DSHEA and TCM libraries (AID 1919975). Also: 0% is about no effect. The procedure, abridged: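 KB-3-1 parental line, 1536-well qHTS: cells seeded, ~4 h attachment, pintool compound addition, ~72 h at 37C, then CellTiter-Glo, 30 min RT, luminescence. Concentration-response format.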
The target in assay [10] is Cytochrome P450 1A2 (Homo sapiens) (UniProt P05177). Description: qHTS for inhibitors of CYPIA2 against the NCATS DSHEA and TCM libraries (AID 1919976).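 Also: light from luciferin formed by CYP1A2 from a pro-luciferin substrate; series mostly up to about 37 µM; % is scaled to controls: 0 for no effect and ±100 for the full control effect.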 In outline: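 CYP1A2 + luciferin substrate, 100 mM KPO4-type buffer; cmpd 15 min RT; 1x NADPH regen, 30-45 min RT dark; detection reagent 30 min RT; luminescence. Minus-enzyme wells as background; furafylline intraplate control.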
Cytochrome P450 1A2 (Homo sapiens), sequence (P05177 whole entry, looked up): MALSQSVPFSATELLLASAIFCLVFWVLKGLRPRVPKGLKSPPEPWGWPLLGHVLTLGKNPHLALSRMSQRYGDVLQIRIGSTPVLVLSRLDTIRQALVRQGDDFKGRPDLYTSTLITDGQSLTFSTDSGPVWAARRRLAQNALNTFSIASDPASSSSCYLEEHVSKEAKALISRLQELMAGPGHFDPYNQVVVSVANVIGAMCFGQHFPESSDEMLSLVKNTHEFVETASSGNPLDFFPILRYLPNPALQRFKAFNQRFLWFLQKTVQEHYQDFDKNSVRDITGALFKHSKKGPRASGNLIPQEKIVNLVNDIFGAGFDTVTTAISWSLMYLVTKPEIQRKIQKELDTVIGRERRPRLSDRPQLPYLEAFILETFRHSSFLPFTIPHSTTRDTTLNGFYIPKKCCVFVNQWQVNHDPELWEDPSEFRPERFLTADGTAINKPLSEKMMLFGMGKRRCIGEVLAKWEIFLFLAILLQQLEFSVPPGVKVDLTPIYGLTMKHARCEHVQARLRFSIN

Assay [11] in a line: qHTS Counterscreen for compound interference against the NCATS DSHEA and TCM libraries (AID 1919978).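 Also: compounds preincubated with 1 µM D-luciferin or buffer before detection reagent; % of control where 0% means no effect.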 Conditions: firefly luciferase detection reagent interference, luminescence. In outline: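 Compounds, titrated from 19.5 nM to 39.8 uM final, were pinned onto 1 uM D-luciferin or plain 100 mM potassium phosphate. After 15 min at room temperature, luciferin detection reagent was added for 30 min before the luminescence read.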

Assay [12] can be described thus: Dual reporter qHTS for agonist of Pregnane X Receptor (hPXR) against the NCATS DSHEA and TCM libraries: Fluorescence readout (AID 1920058). Also: 0% is about no effect. In outline:
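HepG2 hPXR-Luc, 2000 cells/well, 5 h attach; cpds ~24 h, 37 °C/5% CO2; CellTiter-Fluor 1 h; fluor. Ex/Em 405/540 nm = viability.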

Assay [13] concerns the target Nuclear receptor subfamily 1 group I member 2 (Homo sapiens) (UniProt O75469). The experiment in a line: Dual reporter qHTS for agonist of Pregnane X Receptor (hPXR) against the NCATS DSHEA and TCM libraries: Luminescence readout (AID 1920059). Also: 0% is about no effect. The procedure, abridged: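 hPXR-Luc HepG2 cells, 2000/well in 5% charcoal-stripped FBS medium, attached 5 h, then exposed 24 h at 37C to compounds. Viability by CellTiter-Fluor, then luciferase luminescence with ONE-Glo.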

Assay [14] shares this target. Description: Dual reporter qHTS for antagonist of Pregnane X Receptor (hPXR) against the NCATS DSHEA and TCM libraries: Luminescence Readout (AID 1920060). Also: 0% is about no effect. The procedure, abridged:
(§3)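 Rifampicin-stimulated (2 uM final) hPXR-luciferase HepG2 cells were treated for 24 h with DSNP/TCM substances. Viability came from CellTiter-Fluor fluorescence, reporter activity from ONE-Glo luminescence.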

Assay [15] can be described thus: Dual reporter qHTS for antagonist of Pregnane X Receptor (hPXR) against the NCATS DSHEA and TCM libraries: Fluorescence Readout (AID 1920061). Also: 0% is about no effect. The procedure, abridged: as §3

Cytochrome P450 2C9 (Homo sapiens), sequence (P11712 whole entry, looked up): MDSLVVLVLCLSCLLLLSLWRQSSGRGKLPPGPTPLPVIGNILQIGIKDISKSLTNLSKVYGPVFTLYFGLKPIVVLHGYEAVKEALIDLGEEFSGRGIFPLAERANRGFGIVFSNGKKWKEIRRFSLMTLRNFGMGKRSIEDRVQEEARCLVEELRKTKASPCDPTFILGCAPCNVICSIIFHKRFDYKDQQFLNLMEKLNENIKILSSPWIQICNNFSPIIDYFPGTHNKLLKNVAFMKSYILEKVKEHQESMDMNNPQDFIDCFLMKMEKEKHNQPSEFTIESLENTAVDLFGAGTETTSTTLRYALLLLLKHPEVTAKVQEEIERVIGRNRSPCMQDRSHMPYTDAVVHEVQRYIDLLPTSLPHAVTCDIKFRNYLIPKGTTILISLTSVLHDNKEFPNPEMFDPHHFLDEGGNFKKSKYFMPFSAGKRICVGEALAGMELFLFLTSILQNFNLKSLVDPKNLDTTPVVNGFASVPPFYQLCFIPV
Nuclear receptor subfamily 1 group I member 2 (Homo sapiens), sequence (O75469 whole entry, looked up): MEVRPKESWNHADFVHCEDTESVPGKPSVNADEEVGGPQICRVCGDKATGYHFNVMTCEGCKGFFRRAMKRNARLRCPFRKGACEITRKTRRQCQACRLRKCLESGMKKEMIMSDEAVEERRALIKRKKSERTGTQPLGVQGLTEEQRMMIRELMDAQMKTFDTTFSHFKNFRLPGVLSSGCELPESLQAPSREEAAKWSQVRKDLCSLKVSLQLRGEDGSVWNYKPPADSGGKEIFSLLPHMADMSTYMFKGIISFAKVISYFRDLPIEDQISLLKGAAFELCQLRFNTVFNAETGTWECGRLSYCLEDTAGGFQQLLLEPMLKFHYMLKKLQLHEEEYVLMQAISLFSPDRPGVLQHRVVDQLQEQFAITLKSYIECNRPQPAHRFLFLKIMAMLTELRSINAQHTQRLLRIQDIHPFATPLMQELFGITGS
Cytochrome P450 2C19 (Homo sapiens), sequence (P33261 whole entry, looked up): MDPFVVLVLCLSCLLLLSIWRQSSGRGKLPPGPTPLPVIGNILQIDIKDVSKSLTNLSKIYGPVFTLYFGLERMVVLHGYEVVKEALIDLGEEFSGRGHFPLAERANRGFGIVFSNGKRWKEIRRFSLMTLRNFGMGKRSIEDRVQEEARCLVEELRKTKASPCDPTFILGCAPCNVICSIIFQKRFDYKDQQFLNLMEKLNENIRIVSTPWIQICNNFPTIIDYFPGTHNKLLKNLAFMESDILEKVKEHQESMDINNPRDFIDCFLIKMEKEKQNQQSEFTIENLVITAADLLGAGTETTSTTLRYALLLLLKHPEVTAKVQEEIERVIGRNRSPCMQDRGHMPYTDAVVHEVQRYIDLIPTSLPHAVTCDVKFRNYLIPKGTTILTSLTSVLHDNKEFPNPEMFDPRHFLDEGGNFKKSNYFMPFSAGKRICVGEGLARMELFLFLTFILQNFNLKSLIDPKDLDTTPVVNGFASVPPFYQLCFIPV
Cytochrome P450 2D6 (Homo sapiens), sequence (P10635 whole entry, looked up): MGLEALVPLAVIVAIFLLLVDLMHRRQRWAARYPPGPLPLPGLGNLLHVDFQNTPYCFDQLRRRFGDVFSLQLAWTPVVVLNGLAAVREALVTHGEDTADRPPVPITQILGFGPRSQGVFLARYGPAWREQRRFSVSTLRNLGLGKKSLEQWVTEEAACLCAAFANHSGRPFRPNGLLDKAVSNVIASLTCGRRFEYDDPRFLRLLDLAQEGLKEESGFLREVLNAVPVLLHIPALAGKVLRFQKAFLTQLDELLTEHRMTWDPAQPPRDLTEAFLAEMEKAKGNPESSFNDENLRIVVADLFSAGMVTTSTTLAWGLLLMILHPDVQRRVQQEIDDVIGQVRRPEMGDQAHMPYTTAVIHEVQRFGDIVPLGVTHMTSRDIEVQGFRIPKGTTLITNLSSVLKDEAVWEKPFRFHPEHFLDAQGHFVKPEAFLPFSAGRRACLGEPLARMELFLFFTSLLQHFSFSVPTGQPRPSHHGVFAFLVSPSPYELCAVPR

As to `CC1=CCC(O)(C(C)C)CC1` (stereo not drawn), the compound was called inactive in assay [1], in assay [2], in assay [3], in [4], in assay [9] and in assay [12]. Moreover, the call in [14] and in assay [15] was inactive. The Potency result in assay [5], in assay [6], in [7], in assay [8], in [10] and in assay [13] was “inactive” in each case. For the same compound, the max response in assay [11] was 1.58%.
Take `C=C1C[C@@]23CC[C@H]4[C@@](C)(CCC[C@@]4(C)C(=O)O[C@@H]4O[C@H](CO)[C@@H](O)[C@H](O)[C@H]4O)[C@@H]2CC[C@]1(O[C@@H]1O[C@H](CO)[C@@H](O)[C@H](O[C@@H]2O[C@H](CO)[C@@H](O)[C@H](O)[C@H]2O)[C@H]1O[C@@H]1O[C@@H](C)[C@H](O)[C@@H](O)[C@H]1O)C3`: the result in [1], in assay [2], in assay [3], in [4], in assay [9] and in [12] was inactive. For the same compound, the outcome in [14] and in [15] was inactive. Besides, the Potency result in assay [5], in assay [6], in [7], in [8] and in assay [10] was “inactive” each time. For the same compound, in assay [11], the max response was 2.19%.
With `CC1=CCC(=C(C)C)CC1`, the call in assay [1], in assay [2], in assay [3], in [4], in [9] and in assay [12] was inactive. The result in assay [14] and in assay [15] was inactive. For the same compound, the Potency in assay [5] is 39.8 µM (active). For the same compound, the Potency result in [6], in assay [7] and in assay [10] was “inactive” each time. In addition, the max response in [11] is 2.83%.
`C=C(C)C(CC=C(C)C)CC12CC(CC=C(C)C)C(C)(C)C(CC=C(C)C)(C(=O)/C(=C(\O)c3ccc(O)c(O)c3)C1=O)C2=O` (stereo not drawn): the compound was classed as inactive in [1], in [2], in assay [3], in assay [4], in [12] and in assay [14]. For the same compound, the result in [15] was inactive. Besides, the Potency is 14.1 µM (active) in assay [5], 28.2 µM (active) in assay [6], 15.8 µM (active) in [7] and 25.1 µM (active) in assay [8]. Also, the max response in [11] was 3.47%.
With `CC/C=C\C/C=C\C/C=C\C/C=C\CCCCC(=O)O`, the viability change, negative = cytotoxic in assay [1] was -11.8% [at 5 µM]. Also, the activity change, negative = cytotoxicity in [2] was -13.9% [at 5 µM]. In addition, the activity change, negative = cytotoxic in assay [3] was -8.49% [at 3.42 µM]. The activity change, negative = inhibition in [4] is -7.13% [at 3.42 µM]; in assay [5] it was 5.33% [at 4.27 µM]; in assay [6], -5.86% [at 4.27 µM]; in assay [7], -16.1% [at 4.27 µM]; in assay [8], 43.3% [at 4.27 µM]; in assay [9], -9.13% [at 3.26 µM]. Besides, the activity change, negative = inhibition in [10] is 16.4% [at 4.62 µM]; in assay [14] it was -24.2% [at 5 µM]; in assay [15], -0.29% [at 5 µM]. For the same compound, the max response in assay [11] was -1.09%. In addition, the activation is -3.85% [at 5 µM] in [12] and -9.78% [at 5 µM] in [13].
`CC(C)(O)[C@@H]1CC[C@](C)([C@@H]2[C@H](O)C[C@]3(C)C4C[C@@H](O[C@H]5O[C@@H](CO)[C@H](O)[C@@H](O)[C@@H]5O)C5C(C)(C)[C@H](O[C@H]6OC[C@H](O)[C@@H](O)[C@@H]6O)CC[C@]56CC46CC[C@@]23C)O1` (stereo partly drawn): the call in [1], in assay [2], in assay [3], in assay [4], in assay [9] and in assay [12] was inactive. The result in assay [14] and in assay [15] was inactive. For the same compound, the Potency result in assay [5], in assay [6], in [7], in [8] and in assay [10] was “inactive” in each case. In [11], the max response is 1.31%.
